Eight molecules from article PMC5540273 (PLoS ONE, 2017) can be followed below.

Common to all, as to conditions: concentration: 1 μM,replicates: in singlicate; n = 1
Experiment [1] deals with T1, NIM1.
T1 construct: gene MGC42105

Experiment [2] relates to NLK.
In experiment [3] the test system is T2, OSR1.
T2 construct: gene OXSR1

The test system of experiment [4] is PAK1.
For experiment [5], the system named is PAK2.
Experiment [6] deals with PAK3.
Experiment [7] relates to PAK4.
The test system of experiment [8] is PAK6.
Experiment [9] deals with PAK7.
In experiment [10] the test system is T3, PCTK1.
T3 construct: gene CDK16
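Also: KINOMEscan kinase panel screen.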

As to `CC(=O)c1c(-c2ccncc2)[nH]c(-c2ccncc2)c1C` [GW493036], the “%Inh” value in experiment [1] was found to be 8%; in experiment [2], 18%; in experiment [3], 3%; in [4], 15%; in [5], 19%; in experiment [6] it was 20%. In addition, the “%Inh” value in [7] worked out at 0%; in experiment [8], 2%; in [9], 0%; in experiment [10] it was 4%.
Take `O=c1[nH]cc(-c2ccc(O)cc2)c2sc(-c3ccncc3)cc12` [GSK1033723]: the “%Inh” value was determined as 4% in experiment [1]; 11% in experiment [2]; 3% in [3]; 14% in experiment [4]; 5% in [5]; 11% in experiment [6]. The “%Inh” value in [7] stood at 0%; in experiment [8] it was 4%; in experiment [9] it was 5%; in [10], 1%.
Consider `Cn1cc(-c2cccc3c(N)c(C(N)=O)nnc23)cn1`, for which the “%Inh” value in [1] amounted to 9%; in [2], 20%; in experiment [3], 24%; in experiment [4] it was 0%; in [5], 2%; in experiment [6], 44%. Moreover, the “%Inh” value amounted to 1% in experiment [7], 13% in experiment [8], 18% in experiment [9] and 6% in experiment [10].
Turning to `Cc1nnc(-c2ccc3occ(-c4ccc(S(C)=O)cc4)c3n2)o1` (centres unmarked), the “%Inh” value in experiment [1] came to 0%; in experiment [2], 55%; in [3] it was 0%; in experiment [4], 4%; in experiment [5], 0%; in experiment [6], 0%. Also, the “%Inh” value in experiment [7] turned out to be 0%; in experiment [8] it was 3%; in experiment [9], 0%; in experiment [10] it was 0%.
For `FC(F)(F)c1cc(Br)cc(Nc2nccc(-c3cnn4ncccc34)n2)c1` [GW810578], the “%Inh” value in experiment [1] turned out to be 0%; in [2], 0%; in experiment [3] it was 2%; in experiment [4], 11%; in experiment [5], 45%; in [6], 27%. For the same molecule, the “%Inh” value was 22% in experiment [7], 20% in [8], 6% in [9] and 3% in experiment [10].
Turning to `O=C(NCC1CC1)c1ccc(-c2cc(C(=O)NC3CC3)ccc2F)cc1` [GW810445], the “%Inh” value in [1] stood at 35%; in experiment [2], 10%; in experiment [3] it was 0%; in experiment [4], 0%; in experiment [5] it was 26%; in experiment [6] it was 12%. Also, the “%Inh” value in experiment [7] is listed as 0%; in experiment [8], 0%; in experiment [9] it was 4%; in experiment [10], 0%.
Turning to `COC(=O)c1cccc(NC(=O)NC2CCN(c3ccnc(NCc4ccc(F)cc4)n3)CC2)c1` [GSK1379860], the “%Inh” value in [1] came to 15%; in experiment [2], 0%; in experiment [3], 19%; in experiment [4] it was 0%; in [5], 0%; in experiment [6], 0%. Besides, the “%Inh” value in experiment [7] was 0%; in [8], 0%; in experiment [9] it was 0%; in experiment [10] it was 8%.
On to `Cc1n[nH]c2cc(Nc3ccnc(Nc4cccc(CN5CCOCC5)c4)n3)ccc12` [GW682569], for which the “%Inh” value turned out to be 22% in experiment [1]; 18% in experiment [2]; 0% in [3]; 0% in experiment [4]; 0% in [5]; 0% in experiment [6]. Further, the “%Inh” value in experiment [7] was determined as 2%; in experiment [8], 1%; in experiment [9], 20%; in experiment [10] it was 0%.
